# Measurements: PubChem BioAssay
# Entries with a potency or affinity are not part of this list. Active and inactive are the calls of the source. No rule for the calls is given here.
# Target: Plasmodium falciparum protein kinase 6 (PK6, PF3D7_1337100) (UniProt Q8IDW1)
# Assay: PfPK6 kinase inhibitors, biochemical, TCAMS library (AID 1159586)
# Conditions: recombinant PfPK6, Kinase-Glo ATP depletion luminescence
# Chain of Plasmodium falciparum protein kinase 6 (PK6, PF3D7_1337100) (Q8IDW1 1-305): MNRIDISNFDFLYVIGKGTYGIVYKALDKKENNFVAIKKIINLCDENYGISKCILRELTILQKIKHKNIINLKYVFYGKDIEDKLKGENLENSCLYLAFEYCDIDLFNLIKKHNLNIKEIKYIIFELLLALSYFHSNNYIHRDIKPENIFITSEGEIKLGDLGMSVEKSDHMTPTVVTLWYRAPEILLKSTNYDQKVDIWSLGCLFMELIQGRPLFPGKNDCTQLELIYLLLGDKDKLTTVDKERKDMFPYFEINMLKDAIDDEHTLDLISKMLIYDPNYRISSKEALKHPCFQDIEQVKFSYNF
row,Structure (SMILES),outcome
1,O=C(Nc1ccc(-c2nc3ccccc3[nH]2)cc1)c1ccc(S(=O)(=O)N2CCc3ccccc32)cc1,inactive
2,CCCCNCc1ccc(-c2nc(CN(Cc3ccc(Cl)c(Cl)c3)S(=O)(=O)c3ccc(NC(C)=O)cc3)cs2)cc1,inactive
3,CCCCCCCN1CC[C@@H](CCCc2ccnc3ccc(OCC4CCCNC4)cc23)[C@@H](CC)C1 (stereo not given in full),inactive
4,COc1ccc(NC(=O)NC2CCN(c3ccnc4cc(Cl)ccc34)C2)cc1 (stereo not given),inactive
5,CCOc1ccc2c(NN=Cc3cc(OC)c(OC)cc3OC)cc(C)nc2c1,inactive
6,CCc1cc(NC2CCN(C)CC2)nc(Nc2ccc(C)cc2)n1,inactive
7,O=C(CCC1CCCC1)N(Cc1ccc(-c2ccc(CNCCc3ccccc3)cc2)cc1)C1CCCNC1 (stereo not given),inactive
8,Cc1cc(C(=O)Nc2ccc3c(c2)CCN3C2CCN(Cc3cc(F)cc(F)c3F)C2)no1 (stereo not given),inactive
9,CC(C)C(C(=O)Nc1ccc(S(=O)(=O)N(C)C)cc1)c1ccc(Cl)cc1 (stereo not given),inactive
10,CCCC1N=C(N)N=C(N)N1c1ccc(OC)cc1 (stereo not given),inactive
11,CSc1cccc(NC(=O)c2cc3ccccc3oc2=O)c1,inactive
12,CCc1c[nH]c2c(N3CCCCS3(=O)=O)cc(C(=O)N[C@@H](Cc3ccccc3)[C@H](O)CNCc3cccc(OC)c3)cc12,inactive
13,CCn1c(-c2nonc2N)nc2c(C#CC(C)(C)O)ncc(OCCNCCc3ccc(OC)cc3)c21,inactive
14,O=C(CCc1nc2c(cnn2-c2ccccc2)c(=O)[nH]1)NC1CCSc2ccccc21 (stereo not given),inactive
15,CCOC(=O)c1ccc(NC(=O)N(Cc2ccc(-c3cccc(CN4CCNCC4)c3)cc2)C2CCN(Cc3ccccc3)CC2)cc1,inactive
16,COc1ccc(O)c(C(=O)c2cc(C(=O)NCCc3ccccc3)c(=O)n(CCc3ccccc3)c2)c1,inactive
17,Cc1nn(CC(O)Cn2c3ccc(Br)cc3c3cc(Br)ccc32)c(C)c1Br (stereo not given),inactive
18,NC1CCN(c2nc(NCCCc3ccc(O)cc3)nc(NCc3cccc4ccccc34)n2)CC1,inactive
19,Cn1nccc1C(=O)NCCNCc1cccc(-c2ccc(-c3nc4ccccc4[nH]3)s2)c1,inactive
20,O=C(NC(Cc1ccccc1)C(=O)O)c1cc(=O)c2ccccc2o1 (stereo not given),inactive

row,Structure (SMILES),outcome
1,COc1cc(NC(=O)N2CCOC(CCN3CCC(c4ccccc4)CC3)(c3ccc(Cl)c(Cl)c3)C2)cc(OC)c1 (stereo not given),inactive
2,CN(C)CCOc1ccc2c(c1)CN(C)CC2c1ccccc1 (stereo not given),inactive
3,CC(Cl)=CCc1c(C)[nH]c2c(ccc3ccccc32)c1=O,inactive
4,COc1ccc2ncc(F)c(CCN3CC[C@@H](CNCc4nc5c(cc4C)SCC(=O)N5)C3)c2n1,inactive
5,CC1(C)[C@H]2CC[C@@H](CNc3nc(NCC(=O)Nc4ccc5ccccc5c4)nc(N4CCC(N5CCCC5)CC4)n3)[C@@H]1C2,inactive
6,CCNc1cc(C(=O)N[C@@H](Cc2cccc(F)c2)[C@H](O)CNC(C)CCCC(C)C)cc(N2CCCCS2(=O)=O)c1 (stereo not given in full),inactive
7,C[C@@H]1CN(C(c2cccc(O)c2)c2cccc(C(=O)N(C)c3cccc(F)c3)c2)[C@@H](C)CN1C(c1cccc(O)c1)c1cccc(C(=O)N(C)c2cccc(F)c2)c1 (stereo not given in full),inactive
8,O=C(NCCCCCN1CCC(c2c[nH]c3ccccc23)C1)Nc1ccc(Cl)c(Cl)c1 (stereo not given),inactive
9,CC(Cc1ccc(OCCN2CCN(c3ccc(Cl)cc3)CC2)cc1)NCC(O)c1cccc(C(F)(F)F)c1 (stereo not given),inactive
10,COc1ccc2c(c1)ncn2-c1cc(OCc2ccncc2Br)c(C(N)=O)s1,inactive
11,CC(C)N1CCN(CCCCNc2c3ccccc3nc3ccccc23)CC1,inactive
12,N#Cc1ccc2c(c1)CCN(CCC1CCC(NC(=O)c3cc4ccc(Br)cc4[nH]3)CC1)C2 (stereo not given),inactive
13,COc1ccccc1CNc1nc(Nc2ccccc2C)nc2ccccc12,inactive
14,CNC(=O)NC1CCN(Cc2c(-c3cccs3)nc3ccccc3c2C(=O)N[C@@H](C)C2CCCCC2)CC1,inactive
15,N#Cc1cccc(NC(=O)Nc2ccc(-c3csc(-c4nc5ccccc5[nH]4)c3)cc2)c1,inactive
16,COc1ccc2nccc(N3CCC(NCCNCc4ccc5c(n4)NC(=O)CO5)C3)c2n1 (stereo not given),inactive
17,Cn1c(NCc2cc(F)cc3c2OCOC3)nc2cc(Nc3ccnc(Nc4cccc(CS(C)(=O)=O)c4)n3)ccc21,inactive
18,CC(=O)c1c[nH]c(C(=O)Nc2ccc(-c3cn4ccccc4n3)cc2)c1,inactive
19,C=C1N(C)c2cc([N+](=O)[O-])c(N)cc2C1(C)C,inactive
20,CC(C)CCn1c(Sc2ccc(C#N)c([N+](=O)[O-])c2)nnc1-c1ccccc1Cl,inactive
